Most compounds without a hit are left out; they make up all but 12% or so of the library.
Sfp inh – blocks B. subtilis Sfp PPTase activity; Q9F4F7; Biochemical Sfp PPTase activity, qHTS; Potency, µM, for the others: largest response in the series, negative = inhibition, most hits filed as inhibitors; 310,000 tested, 3.5% active; AID 1490;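 also: the enzyme is Sfp with the accession as filed and its product quenches rhodamine fluorescence; 0% = enzyme reaction without inhibitor and -100% = no enzyme wells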
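Fluorescence-quenching assay with 15 nM Sfp, 5 uM rhodamine-CoA and 12.5 uM BHQ-2-labelled ybbR peptide in pH 7.6 Hepes/MgCl2 buffer. Enzyme was pre-incubated with compound for 15 min at room temperature. Rate was taken from the 30-min fluorescence change (525/598 nm).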
HP1b binding inh – inhibitors of HP1-beta chromodomain binding to methylated histone tails; Potency, µM (doses to about 114 µM), for the others: at the highest dose activity change, negative = inhibition, actives largely listed as inhibitors; P83916; 390,000 tested, 0.56% active; AlphaScreen HP1-beta / biotin-H3K9me3 peptide binding; also: nearly all actives have a fitted effect of over 70% in size
Target sequence (P83916 whole entry, looked up): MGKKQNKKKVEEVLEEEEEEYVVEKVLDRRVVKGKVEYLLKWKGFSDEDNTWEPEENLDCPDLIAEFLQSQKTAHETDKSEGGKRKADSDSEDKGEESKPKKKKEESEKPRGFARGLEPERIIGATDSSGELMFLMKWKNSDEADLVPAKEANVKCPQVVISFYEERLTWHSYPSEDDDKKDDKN
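HP1-beta protein (50 nM final) preincubated 30 min at room temperature with biotinylated H3(1-18)K9me3 peptide (50 nM) in PBS pH 7.4, 0.01% Tween-20, then compound added for 30 min. AlphaScreen streptavidin donor/nickel chelate acceptor beads (10 ug/mL final), 30 min dark, luminescence read.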
L3MBTL1 inh – blocks human L3MBTL1; Q9Y468; AlphaScreen L3MBTL1–H3K9me1 peptide binding; Potency, µM (series often up to 57.1 µM), inactives show top-dose activity, negative = inhibition, most hits filed as inhibitors; 230,000 tested, 0.66% active; also: % is scaled to controls: 0 for no effect and ±100 for the full control effect; nearly all actives have a fitted effect of over 60% in size
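AlphaScreen assay: L3MBTL1 (50 nM final) was preincubated 30 min at room temperature with biotinylated H3(1-15)K9me1 peptide (75 nM final), then 30 min with library compounds; streptavidin donor and nickel chelate acceptor beads (10 ug/mL final) added, 30 min dark.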
JMJD2A Tudor – JMJD2A Tudor domain (human) inhibition | O75164 | AlphaScreen JMJD2A-Tudor / H3K4me3 peptide binding | Potency, µM (highest dose often 114 µM), for inactives: at the top dose activity change, negative = inhibition, actives largely listed as inhibitors | 390,000 tested, 4.4% active | AID 504339; also: % is scaled to controls: 0 for no effect and ±100 for the full control effect; nearly all actives have a fitted effect of over 50% in size
BAZ2B block – inhibitors of human BAZ2B bromodomain; Q9UIF8; AlphaScreen BAZ2B-H3K14Ac peptide displacement; Potency, µM (doses to about 114 µM), without a hit: at the top dose activity change, negative = inhibition, most hits filed as inhibitors; 360,000 tested, 4.4% active; also: % is scaled to controls: 0 for no effect and ±100 for the full control effect; nearly all actives have a fitted effect of over 60% in size
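AlphaScreen displacement: compounds (up to 110uM) incubated 30 min at room temperature with a preformed 50 nM BAZ2B/50 nM biotinylated H3K14Ac peptide complex in PBS pH 7.4 with Tween-20. Donor and acceptor beads at 10 ug/mL final added, 20 min light-protected before reading.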
G9a inh – inhibitors of human histone lysine methyltransferase G9a | AID 504332 | Potency, µM (series often up to 102 µM), for inactives: at the highest dose activity, negative = inhibition, actives largely listed as inhibitors | Q96KQ7 | 350,000 tested, 8.8% active | G9a H3K9 monomethylation, AlphaScreen, 2 h; also: % is scaled to controls: 0 for no effect and ±100 for the full control effect; nearly all actives have a fitted effect of over 75% in size
Target sequence (Q96KQ7 913-1193 limits assumed): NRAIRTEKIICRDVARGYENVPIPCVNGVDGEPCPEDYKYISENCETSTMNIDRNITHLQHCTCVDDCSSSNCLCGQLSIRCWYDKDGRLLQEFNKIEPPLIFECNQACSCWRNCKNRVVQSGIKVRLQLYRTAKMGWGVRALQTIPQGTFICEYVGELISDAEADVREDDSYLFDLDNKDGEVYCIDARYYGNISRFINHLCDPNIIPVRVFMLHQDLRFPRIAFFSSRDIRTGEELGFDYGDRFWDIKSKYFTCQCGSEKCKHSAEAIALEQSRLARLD
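Enzyme 20 nM + cpd, 15 min RT; add b-H3K9 pep 500 nM / SAM 20 uM; 2 h RT; anti-H3K9me1 Ab 0.5 ug/mL + SA donor / anti-rabbit acceptor beads 20 ug/mL each, 10 min; AlphaScreen read.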
Active calls of the source: *; u = inconclusive; x = no result shown; [ ] = remark or other dose. Calls follow the shape of the dose curve; as a rule, active = well fitted curve in the direction sought with a large enough effect; inconclusive = small, poorly fitted or top-dose-only effect, or another doubt; inactive = no such curve, though single readings can be large; an effect the other way counts as inactive or inconclusive. Potency is read from the fitted curve at half-maximal effect.

SMILES	Sfp inh	HP1b binding inh	L3MBTL1 inh	JMJD2A Tudor	BAZ2B block	G9a inh
CCOC(=O)c1cc(N)cc([N+](=O)[O-])c1	1.4%	35.0%	-0.9%	4.9%	-32.8%	u
CCCNC(=O)c1onc(CS(=O)(=O)c2cc(C)cc(C)c2)c1C(=O)NCCC	x	23.1%	6.7%	-9.1%	x	x
CCOC(=O)N1CCN(C(=O)c2ccc3c(=O)n(CC4CCCO4)c(=S)[nH]c3c2)CC1 (stereo not given)	-1.5%	62.1%	0.4%	50.1µM*	-26.1%	39.8µM*
Cc1cc(Cl)cc(Br)c1OCCCCn1cncn1	u	u	1.3%[11.4 µM]	3.55µM*	50.1µM*	u
N/C(=N\OS(=O)(=O)c1ccc2ccccc2c1)c1ccccn1	63.1µM*	42.2%	-10.2%	5.01µM*	20µM*	5.01µM*
COc1ccc(/C=C(/NC(=O)c2ccccc2)C(=O)NC2CCS(=O)(=O)C2)cc1 (stereo not given)	8.7%	-10.5%	1.3%	14.1µM*	7.0%	-7.8%[59 µM]
Cc1ccc(CC(=O)NNC(=O)c2cccs2)cc1C	x	47.0%	2.7%	-5.9%	-0.3%	-21.5%
O=C(N/N=C/c1ccccn1)c1ccc(Cl)cc1	31.6µM*	23.5%	x	-28.3%	0.9%	u
COc1ccc(NC(=O)CN(C)CC(=O)NC2CCC(C)CC2)cc1 (stereo not given)	x	24.3%	-7.0%	-6.8%	-1.0%	-41.8%[12.7 µM]
CCc1cccc(CC)c1NC(=O)C1CCN(C(=O)c2ccco2)CC1	10.5%	-2.0%	x	-5.2%[57.1 µM]	-12.2%	-6.3%
C=CCCC(=O)Nc1nc(C)c(-c2csc(Nc3cc(OC)ccc3OC)n2)s1	0.9%	u	-24.7%	35.5µM*	50.1µM*	10µM*
COc1ccc(C(=O)CC2SC(N)=NC2=O)cc1 (stereo not given)	-12.3%	5.9%	x	-10.0%	3.7%	10.7%[12.7 µM]
CCCc1ccc(OCC(O)CN2CCN(c3ccccn3)CC2)cc1 (stereo not given)	11.9%	4.8%	x	u	u	50.1µM*
COCCCNCc1cc(C)n(-c2cc(S(=O)(=O)N3CCOCC3)ccc2N2CCCC2)c1C	x	u	x	79.4µM*	x	x
C=CCSc1ncnc2c1oc1nc3c(cc12)COC(C)(C)C3	13.5%	35.8%	3.8%	2.0%	-0.8%	-2.4%
O=S(=O)(c1ccc2c(c1)OCCO2)N1CCN(S(=O)(=O)c2ccc(F)cc2F)CC1	x	x	x	-19.9%	x	x
O=C(CCN1C(=O)/C(=C/c2ccc(Cl)cc2)SC1=S)NC1C=CS(=O)(=O)C1 (stereo not given)	-3.2%	19.8%	x	3.1%	-13.3%	27.5%[59 µM]
O=C(O)CCn1cc(/C=C2/NC(=S)N(c3ccccc3)C2=O)c(-c2ccccc2)n1	11.5%	1.5%	-1.3%	u	-37.5%	22.4µM*
O=c1cc(N2CCCCC2)c(-c2ccccc2)nn1Cc1ccc(Cl)cc1Cl	u	26.2%	20.3%	-13.0%[11.4 µM]	20.8%	x
COC(=O)CNC(=O)CNC(=O)c1nn(-c2ccc(OC)c(OC)c2)c(=O)c2ccccc12	16.2%	25.5%	x	-5.7%	3.4%	10.0%
O=C(Cn1nnc(-c2ccccc2)n1)NNC(=O)c1ccc(Br)cc1	10.1%	3.2%	58.2%	-14.3%[11.4 µM]	-20.7%	16.2%
COc1ccc(C)cc1S(=O)(=O)N1CCOCC1	12.2%	u	7.7%	-27.1%[11.4 µM]	7.3%	x
O=C(Nc1c2c(nn1-c1ccc(Cl)cc1)CS(=O)(=O)C2)c1ccccc1F	x	19.7%	x	-21.7%	-1.0%	4.2%[59 µM]
O=C(Nc1ccc(F)c(Cl)c1)C1CC2CCC1C2 (stereo not given)	x	63.8%	x	28.4%	x	x
O=C(NC1CCCC1)c1ncn[nH]1	-6.5%	44.8%	u	31.6µM*	44.7µM*	20.1%[59 µM]
Nc1ccn([C@@H]2CC[C@H](CO)O2)c(=O)n1	26.5%	x	x	x	x	31.0%[21.5 µM]
CC(C)N1CCc2c(sc(NC(=S)NC(=O)c3ccccc3)c2C#N)C1	39.8µM*	-18.5%[57 µM]	-12.9%	u	u	10µM*
Cc1[nH]c2ccccc2c1NC(=O)CN1CCN(Cc2ccc3c(c2)OCO3)CC1	10.2%	x	-8.4%	x	-6.6%	56.2µM*
CCCCOc1ccc(CNC(=O)c2cnc3sc(N4CCCCCC4)nn3c2=O)cc1	x	22.9%	x	-13.7%	-9.6%	14.5%[59 µM]
COc1ccc(C2CC(c3ccccc3)Oc3ccc(C(C)(C)C)cc32)cc1 (stereo not given)	-9.7%	52.6%	x	1.4%	x	x

Screens from PubChem BioAssay.
